Source: the supplement of paper PMC11732987, “Enantioselective OTUD7B fragment discovery through chemoproteomics screening and high-throughput optimisation” (Communications Chemistry, 2025)

Experiments:
Assay in all cases: log2 ratio of Biotin-Ahx-Ub-VS probe labelling (fragment/DMSO); higher = less target engagement (more negative = stronger competition), active = hit call of the paper (q ≤ 0.05, log2 ratio ≤ -1)
Settings in all cases: compound concentration: 200 uM; treatment time: 3 h
[1] = target: T1, OTUD6B (UniProt Q8N6M0)
T1 sequence (whole entry): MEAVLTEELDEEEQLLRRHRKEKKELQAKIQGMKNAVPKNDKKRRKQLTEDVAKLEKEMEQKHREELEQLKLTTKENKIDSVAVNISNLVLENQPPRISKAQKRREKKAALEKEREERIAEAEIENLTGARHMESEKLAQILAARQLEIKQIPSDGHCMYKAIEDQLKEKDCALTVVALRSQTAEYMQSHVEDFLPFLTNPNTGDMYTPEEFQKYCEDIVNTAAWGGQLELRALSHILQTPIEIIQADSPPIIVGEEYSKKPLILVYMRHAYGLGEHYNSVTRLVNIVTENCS
How it was run: (§1)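 Global-median-normalised Spectronaut label-free quantities were compared by unpaired t-test, and values are average log2 ratios of fragment over vehicle. Only proteins with ≥2 unique peptides were used. HEK293T lysate (495 µg per sample) was treated in triplicate with fragment at 200 µM or vehicle for 3 h and then with Biotin-Ahx-Ub-VS at 0.5 µM final for 1 h. Labelled DUBs were then NeutrAvidin-enriched, digested with LysC and trypsin, and run by diaPASEF LC-MS/MS.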

[2] = target: T2, OTUD7B (UniProt Q6GQQ9)
T2 sequence (whole entry): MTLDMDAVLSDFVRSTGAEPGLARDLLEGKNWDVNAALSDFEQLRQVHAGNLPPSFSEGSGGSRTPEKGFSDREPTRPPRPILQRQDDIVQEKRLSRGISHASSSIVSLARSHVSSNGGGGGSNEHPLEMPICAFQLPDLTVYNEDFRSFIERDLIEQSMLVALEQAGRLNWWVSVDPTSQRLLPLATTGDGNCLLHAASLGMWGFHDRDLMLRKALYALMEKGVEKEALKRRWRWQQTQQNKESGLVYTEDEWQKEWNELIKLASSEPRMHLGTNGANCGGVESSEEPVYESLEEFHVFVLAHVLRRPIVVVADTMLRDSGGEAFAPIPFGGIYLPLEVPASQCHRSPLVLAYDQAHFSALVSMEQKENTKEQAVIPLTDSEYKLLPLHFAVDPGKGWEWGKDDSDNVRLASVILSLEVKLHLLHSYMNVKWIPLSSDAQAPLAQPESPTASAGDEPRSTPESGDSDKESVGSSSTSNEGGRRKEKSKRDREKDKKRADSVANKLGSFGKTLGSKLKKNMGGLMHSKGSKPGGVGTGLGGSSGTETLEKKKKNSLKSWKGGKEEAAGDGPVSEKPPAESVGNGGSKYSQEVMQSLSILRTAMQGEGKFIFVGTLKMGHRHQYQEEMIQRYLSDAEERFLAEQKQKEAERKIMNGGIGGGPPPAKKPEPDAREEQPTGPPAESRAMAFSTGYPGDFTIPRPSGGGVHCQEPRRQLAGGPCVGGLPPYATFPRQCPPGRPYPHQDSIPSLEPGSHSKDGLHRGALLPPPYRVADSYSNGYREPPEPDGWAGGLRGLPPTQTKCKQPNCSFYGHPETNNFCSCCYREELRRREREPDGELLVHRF
How it was run: as §1

[3] = target: PRPF8 (UniProt Q6P2Q9)
How it was run: as §1

[4] = target: T3, PSMD7 (UniProt P51665)
T3 sequence (whole entry): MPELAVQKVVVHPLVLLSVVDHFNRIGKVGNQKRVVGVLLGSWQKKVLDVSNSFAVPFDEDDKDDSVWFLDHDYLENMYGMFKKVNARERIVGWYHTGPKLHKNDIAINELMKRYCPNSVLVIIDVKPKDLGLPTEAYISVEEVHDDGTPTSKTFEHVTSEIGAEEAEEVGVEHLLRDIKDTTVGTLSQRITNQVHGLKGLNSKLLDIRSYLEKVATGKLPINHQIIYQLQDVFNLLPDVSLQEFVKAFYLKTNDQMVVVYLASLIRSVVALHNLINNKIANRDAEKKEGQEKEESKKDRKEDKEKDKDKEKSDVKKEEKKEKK
How it was run: as §1

[5] = target: UCHL1 (UniProt P09936)
How it was run: as §1

[6] = target: T4, UCHL3 (UniProt P15374)
T4 sequence (whole entry): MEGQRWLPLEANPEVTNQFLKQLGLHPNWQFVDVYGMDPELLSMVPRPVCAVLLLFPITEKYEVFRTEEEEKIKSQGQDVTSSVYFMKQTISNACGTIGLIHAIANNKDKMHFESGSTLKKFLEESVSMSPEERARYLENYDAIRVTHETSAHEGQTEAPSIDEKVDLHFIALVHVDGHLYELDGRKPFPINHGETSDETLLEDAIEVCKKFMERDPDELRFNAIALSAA
How it was run: as §1

[7] = target: T5, UCHL5 (UniProt Q9Y5K5)
T5 sequence (whole entry): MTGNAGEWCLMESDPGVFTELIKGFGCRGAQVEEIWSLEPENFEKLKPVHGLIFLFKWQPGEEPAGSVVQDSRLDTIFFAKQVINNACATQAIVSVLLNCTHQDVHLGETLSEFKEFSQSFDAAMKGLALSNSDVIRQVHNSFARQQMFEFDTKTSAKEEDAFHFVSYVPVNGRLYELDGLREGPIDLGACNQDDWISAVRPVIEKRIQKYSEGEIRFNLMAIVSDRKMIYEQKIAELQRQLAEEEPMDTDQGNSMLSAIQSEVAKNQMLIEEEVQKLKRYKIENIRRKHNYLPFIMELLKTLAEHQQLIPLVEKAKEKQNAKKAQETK
How it was run: as §1

[8] = target: USP10 (UniProt Q14694)
How it was run: as §1

[9] = target: T6, USP15 (UniProt Q9Y4E8)
T6 sequence (whole entry): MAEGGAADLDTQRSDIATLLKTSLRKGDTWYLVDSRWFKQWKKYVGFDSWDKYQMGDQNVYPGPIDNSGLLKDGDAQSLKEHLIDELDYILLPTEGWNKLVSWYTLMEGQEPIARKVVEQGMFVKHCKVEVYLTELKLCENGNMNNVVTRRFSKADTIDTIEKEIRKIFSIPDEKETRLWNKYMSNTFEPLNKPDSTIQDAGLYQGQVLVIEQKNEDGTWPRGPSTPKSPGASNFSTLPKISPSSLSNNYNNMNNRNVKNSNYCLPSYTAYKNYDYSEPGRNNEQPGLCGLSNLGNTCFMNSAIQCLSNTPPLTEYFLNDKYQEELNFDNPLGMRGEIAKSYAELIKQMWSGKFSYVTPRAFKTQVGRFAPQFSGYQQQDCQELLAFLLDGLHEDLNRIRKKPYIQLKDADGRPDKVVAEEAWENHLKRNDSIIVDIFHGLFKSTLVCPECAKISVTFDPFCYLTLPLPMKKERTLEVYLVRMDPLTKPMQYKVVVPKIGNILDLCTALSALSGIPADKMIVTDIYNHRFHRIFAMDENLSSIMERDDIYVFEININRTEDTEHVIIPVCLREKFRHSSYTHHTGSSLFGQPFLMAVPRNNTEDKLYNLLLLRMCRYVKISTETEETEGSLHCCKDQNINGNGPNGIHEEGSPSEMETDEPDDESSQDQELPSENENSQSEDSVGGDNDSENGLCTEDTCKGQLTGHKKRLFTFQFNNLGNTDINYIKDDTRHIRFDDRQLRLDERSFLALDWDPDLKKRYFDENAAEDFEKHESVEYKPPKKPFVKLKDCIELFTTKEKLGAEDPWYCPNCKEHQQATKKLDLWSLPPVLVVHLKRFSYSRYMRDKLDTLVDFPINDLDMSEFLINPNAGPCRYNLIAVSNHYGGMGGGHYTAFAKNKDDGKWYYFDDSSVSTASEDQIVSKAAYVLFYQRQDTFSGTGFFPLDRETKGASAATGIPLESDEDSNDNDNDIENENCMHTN
How it was run: as §1

Measured: log2 ratio of Biotin-Ahx-Ub-VS probe labelling

Sequence of UCHL1 (P09936 whole entry, looked up): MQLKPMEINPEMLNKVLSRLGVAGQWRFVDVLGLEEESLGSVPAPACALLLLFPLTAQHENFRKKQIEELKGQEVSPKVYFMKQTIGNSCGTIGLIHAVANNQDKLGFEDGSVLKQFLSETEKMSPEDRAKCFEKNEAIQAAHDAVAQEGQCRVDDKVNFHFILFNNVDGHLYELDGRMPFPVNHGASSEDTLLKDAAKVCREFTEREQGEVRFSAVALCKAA
Sequence of USP10 (Q14694 whole entry): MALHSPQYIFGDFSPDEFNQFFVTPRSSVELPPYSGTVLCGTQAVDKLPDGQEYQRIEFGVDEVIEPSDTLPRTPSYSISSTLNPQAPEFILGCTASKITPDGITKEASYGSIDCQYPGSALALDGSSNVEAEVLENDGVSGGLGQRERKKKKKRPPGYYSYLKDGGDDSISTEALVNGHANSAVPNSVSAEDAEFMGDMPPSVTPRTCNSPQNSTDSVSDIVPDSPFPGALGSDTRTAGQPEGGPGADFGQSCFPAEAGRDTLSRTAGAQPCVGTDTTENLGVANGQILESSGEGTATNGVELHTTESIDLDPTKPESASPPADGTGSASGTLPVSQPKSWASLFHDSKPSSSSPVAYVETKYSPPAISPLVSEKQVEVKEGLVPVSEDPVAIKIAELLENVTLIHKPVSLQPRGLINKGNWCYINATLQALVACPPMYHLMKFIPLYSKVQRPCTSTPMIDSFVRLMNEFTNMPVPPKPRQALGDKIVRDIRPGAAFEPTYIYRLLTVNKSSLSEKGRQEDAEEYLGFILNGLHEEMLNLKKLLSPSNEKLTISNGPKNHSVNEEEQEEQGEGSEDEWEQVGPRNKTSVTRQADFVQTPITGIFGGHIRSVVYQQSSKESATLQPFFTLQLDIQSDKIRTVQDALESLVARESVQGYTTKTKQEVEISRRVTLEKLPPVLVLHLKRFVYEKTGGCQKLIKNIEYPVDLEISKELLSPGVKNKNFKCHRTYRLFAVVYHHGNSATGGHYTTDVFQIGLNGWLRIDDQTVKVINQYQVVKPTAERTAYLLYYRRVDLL

CCN(Cc1ccc(C#N)cc1F)C(=O)CCl
active: [5] -1.35
inactive: [1] -0.409 | [2] -0.641 | [3] 0.0668 | [4] -0.234 | [6] 0.0414 | [7] -0.5 | [8] -0.11 | [9] -0.275
